Results filed as inconclusive are left out. Calls of active or inactive are those of the source. Unless noted, calls come from the whole dose curve; as a rule, active = well fitted curve in the direction sought with a large enough effect in the repeat runs; inconclusive = weak or mixed curves; inactive = no such curve, though single readings can be large; an effect the other way counts as inactive or inconclusive.
Experiments:
[1] = qHTS assay to identify small molecule agonists of the vitamin D receptor (VDR) signaling pathway - cell viability counter screen (AID 743224); note: series mostly up to about 63 µM; nearly all actives have a fitted effect of over 50% in size
Method in brief: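 Plated VDR-bla cells (4 h, 37C) received compound, incubated 16 h, then LiveBLAzer substrate 2 h RT; CellTiter-Glo added afterwards, luminescence read at 30 min.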

[2] = qHTS assay to identify small molecule antagonists of the vitamin D receptor (VDR) signaling pathway - cell viability counter screen (AID 743225); note: nearly all actives have a fitted effect of over 50% in size
Method in brief: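 VDR-bla HEK 293T cells, 4 h pre-incubation at 37C, then compound plus 1-alpha,25-dihydroxyvitamin D3 (3 nM final) for 16 h. After the beta-lactamase FRET read, CellTiter-Glo was added to the same wells; luminescence after 30 min at room temperature.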

[3] = qHTS assay to identify small molecule agonists of the NFkB signaling pathway - cell viability counter screen (AID 1159515; calls by dose curve; note: series mostly up to about 61 µM; nearly all actives have a fitted effect of over 55% in size)
Method in brief: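 Using the same wells as the NFkB reporter read, ME-180 NFkB-bla cells given compounds for 5 hr were assessed for viability via CellTiter-Glo, with luminescence taken after a 30 min room-temperature incubation.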

[4] = qHTS assay to identify small molecule agonists of the endoplasmic reticulum stress response signaling pathway (AID 1159516; active = well fitted activation curve with a large enough effect in the signal ratio in the repeat runs, not every such curve was filed as active; the % refers to the signal ratio)
Method in brief: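 An ESRE-bla HeLa cell assay: compounds were pin-transferred from DMSO onto overnight-plated cells and left 5 hr at 37 C. Substrate was then loaded for 2 hr at room temperature before reading fluorescence at 460 nm and 530 nm.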

[5] = qHTS assay to identify small molecule agonists of the endoplasmic reticulum stress response signaling pathway - cell viability counter screen (AID 1159517; calls by dose curve;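 note: HeLa cells carrying an ER stress response element beta-lactamase reporter; series mostly up to about 61 µM; nearly all actives have a fitted effect of over 50% in size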)
Method in brief: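 Counter-screen wells were identical to the reporter wells. Cells were plated at 1,500 per well and dosed for 5 hr, then read for luminescence 30 min after CellTiter-Glo addition.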

[6] = qHTS assay to identify small molecule antagonists of the retinoid-related orphan receptor gamma (ROR-gamma) signaling pathway - cell viability counter screen (AID 1159520); note: nearly all actives have a fitted effect of over 50% in size
Method in brief: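 Tet-on ROR gamma CHO cells were given compounds for 2 hr, then doxycycline hyclate at 1 uM final, and incubated 16 hr at 37 C. Viability was measured as ATP content by CellTiter-Glo luminescence.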

[7] = target: Nuclear receptor ROR-gamma (Homo sapiens) (UniProt P51449); assay: qHTS assay to identify small molecule antagonists of the retinoid-related orphan receptor gamma (ROR-gamma) signaling pathway (AID 1159521)
Method in brief: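 Tet-on RORγ CHO cells carrying a ROR response element–luciferase reporter were pretreated with compounds for 2 h, then induced with 1 uM (final) doxycycline hyclate for 16 h at 37 C. Antagonism was read as decreased ONE-Glo luminescence.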

[8] = qHTS assay to identify small molecule agonists of the AP-1 signaling pathway - cell viability counter screen (AID 1159525; calls by dose curve; note: nearly all actives have a fitted effect of over 55% in size)
Method in brief: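 AP-1-bla ME-180 cells in Opti-MEM with 0.5% dialyzed FBS, compound exposure 5 h at 37 C in 15-point titration. Viability read in the same wells as ATP content by CellTiter-Glo luminescence, normalised to tetra-n-octylammonium bromide and DMSO controls.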

[9] = target: Retinoic acid receptor RXR-alpha (Homo sapiens) (UniProt P19793); assay: qHTS assay to identify small molecule agonists of the RXR signaling pathway (AID 1159527; calls by dose curve; note: nearly all actives have a fitted effect of over 35% in size)
Retinoic acid receptor RXR-alpha (Homo sapiens), sequence (P19793 whole entry, looked up): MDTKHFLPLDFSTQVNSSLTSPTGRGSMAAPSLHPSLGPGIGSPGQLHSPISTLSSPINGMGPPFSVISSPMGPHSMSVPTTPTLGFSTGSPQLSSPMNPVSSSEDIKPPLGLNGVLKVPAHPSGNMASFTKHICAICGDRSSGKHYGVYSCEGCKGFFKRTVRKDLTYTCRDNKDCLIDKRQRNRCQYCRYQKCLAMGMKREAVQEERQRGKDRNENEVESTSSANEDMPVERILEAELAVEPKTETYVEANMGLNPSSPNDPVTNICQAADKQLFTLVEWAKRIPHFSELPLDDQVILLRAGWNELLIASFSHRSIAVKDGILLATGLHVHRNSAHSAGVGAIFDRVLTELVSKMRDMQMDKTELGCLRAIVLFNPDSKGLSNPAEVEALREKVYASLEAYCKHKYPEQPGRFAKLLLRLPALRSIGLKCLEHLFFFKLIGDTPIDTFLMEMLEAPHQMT
Method in brief: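 GeneBLAzer RXR-alpha-UAS-bla HEK 293T cells in medium with 2% charcoal-stripped FBS, pre-incubated 5 hr at 37 C, then exposed to compounds 16 hr. Beta-lactamase reporter read by FRET substrate, 2 hr room temperature, 460/530 nm emission.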

[10] = qHTS assay to identify small molecule agonists of the RXR signaling pathway - cell viability counter screen (AID 1159529)
Method in brief: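 RXR-alpha-UAS-bla HEK 293T cells in medium with 2% charcoal-stripped FBS were preincubated 5 hr, then exposed to compounds for 16 hr at 37 C. Viability was read as CellTiter-Glo luminescence after 30 min at room temperature.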

[11] = qHTS assay to identify small molecule antagonists of the retinoid acid receptor (RAR) signaling pathway - cell viability counter screen (AID 1159551); note: nearly all actives have a fitted effect of over 35% in size
Method in brief: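 Retinol-stimulated (1 uM final) C3RL4 cells, compound 6 h, 37 C; readout CellTiter-Glo luminescence (ATP) after 30 min RT incubation.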

[12] = qHTS assay to identify small molecule agonists of the retinoic acid receptor (RAR) signaling pathway (AID 1159553)
Method in brief: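 Reporter readout comes from luciferase under RARE control in C3RL4 cells; compound exposure lasts 6 hr at 37 C in 5% CO2, and luminescence is recorded following a 30 min room-temperature incubation with reagent.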

[13] = qHTS assay to identify small molecule antagonists of the estrogen related receptor (ERR) signaling pathway from Tox21 library - cell viability counter screen (AID 1224834); note: nearly all actives have a fitted effect of over 30% in size
Method in brief: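 After 17.5 h of compound exposure at 37 C, ERR cells are incubated with CellTiter-Fluor for 30 min and fluorescence intensity serves as the viability measure.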

[14] = qHTS assay to identify small molecule antagonists of the retinoic acid receptor (RAR) signaling pathway (AID 1159552; note: nearly all actives have a fitted effect of over 50% in size)
Method in brief: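 RARE-luc C3RL4 cells; cpds + 1 uM (final) retinol, 6 hr, 37 C/5% CO2; luciferase reagent, 30 min RT, luminescence readout. Inhibitors of retinol-driven signal scored.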

[15] = qHTS assay to identify small molecule agonists of the AP-1 signaling pathway (AID 1159526; calls by dose curve)

Measured: Potency

CCCCCCCC/C=C\CCCCCCCC(N)=O
not listed: [14] | [15]
inactive: all other assays above

N#CCc1cccc(C(F)(F)F)c1
not listed: [9] | [10] | [11] | [15]
inactive: all other assays above

CC(C)CC=O
not listed: [2] | [7] | [9] | [11] | [14]
inactive: all other assays above

Oc1ccc(O)c2c(O)cccc12
not listed: [8] | [15]
inactive: all other assays above

O=C(NS(=O)(=O)/C=C/c1cccs1)c1ccc(F)cc1Br
not listed: [8] | [9] | [12]
inactive: all other assays above
